Data from PMC5700166.

Legend:
[1] = molecular target: T1, GST-Nv-NF-kB (Ser allele) (Nematostella vectensis, UniProt A7UNT2 2-411); assay: protein-binding microarray (PBM); PBM: ~300 nM protein, 6 mM HEPES pH 7.8, 80 mM KCl, 0.5 mM EDTA, 0.5 mM EGTA, 6% glycerol, 35 ng/ul poly-dIdC, 1% milk, 1 h, room temperature; Ap Aiptasia and Nv Nematostella (sea anemones) / Co Capsaspora / Aq Amphimedon (sponge) / Dm Drosophila / Hu human; RHD is the Rel homology domain; high values mean tight binding; settings: dsDNA, one strand shown
T1 sequence: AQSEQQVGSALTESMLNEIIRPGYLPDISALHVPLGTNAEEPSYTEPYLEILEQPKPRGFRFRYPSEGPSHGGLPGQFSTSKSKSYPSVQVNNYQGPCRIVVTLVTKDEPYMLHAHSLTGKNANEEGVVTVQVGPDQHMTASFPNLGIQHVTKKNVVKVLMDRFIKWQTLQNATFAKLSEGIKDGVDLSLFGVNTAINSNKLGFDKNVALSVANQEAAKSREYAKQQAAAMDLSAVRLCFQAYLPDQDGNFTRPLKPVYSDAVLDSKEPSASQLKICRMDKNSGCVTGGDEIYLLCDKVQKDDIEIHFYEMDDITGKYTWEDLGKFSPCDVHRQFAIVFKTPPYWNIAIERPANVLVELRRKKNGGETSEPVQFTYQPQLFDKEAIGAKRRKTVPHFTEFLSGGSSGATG

GST-Hu-p50 = GST-Hu-p50 (Homo sapiens, UniProt P19838 7-356); assay: as above; settings: dsDNA, one strand shown
Chain of GST-Hu-p50 (P19838 7-356): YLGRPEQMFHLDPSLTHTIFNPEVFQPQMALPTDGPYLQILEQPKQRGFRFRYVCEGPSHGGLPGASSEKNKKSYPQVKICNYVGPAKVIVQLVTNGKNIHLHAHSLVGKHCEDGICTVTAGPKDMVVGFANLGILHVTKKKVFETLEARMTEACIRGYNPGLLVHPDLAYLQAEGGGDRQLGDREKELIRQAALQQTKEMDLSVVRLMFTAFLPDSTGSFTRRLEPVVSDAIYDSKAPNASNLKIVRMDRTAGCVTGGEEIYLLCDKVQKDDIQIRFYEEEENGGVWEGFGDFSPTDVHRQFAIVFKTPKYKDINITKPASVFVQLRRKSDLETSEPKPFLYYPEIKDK

Sequence	binding signal [1] [z-score]	binding signal (GST-Hu-p50) [z-score]
CCGATTAACATCAGGGGATTAGATGATGTTAATCGGGTCTTGATTCGCTTGACGCTGCTG	6.46	4.35
CCGATTAACATCAGGCTTCCCCCTGATGTTAATCGGGTCTTGATTCGCTTGACGCTGCTG	6.08	5.25
CCGATTAACATCAACAGGGAAAATGATGTTAATCGGGTCTTGATTCGCTTGACGCTGCTG	5.98	3.34
CCGATTAACATCAAGCGTTCCCCTGATGTTAATCGGGTCTTGATTCGCTTGACGCTGCTG	6.39	3.66
CCGATTAACATCAGGGAAATAAATGATGTTAATCGGGTCTTGATTCGCTTGACGCTGCTG	4.6	3.23
CCGATTAACATCAGGGAGATTTGTGATGTTAATCGGGTCTTGATTCGCTTGACGCTGCTG	3.43	3.58
CCGATTAACATCACATTTTCCCATGATGTTAATCGGGTCTTGATTCGCTTGACGCTGCTG	5.22	3.45
CCGATTAACATCAGAAATTACCATGATGTTAATCGGGTCTTGATTCGCTTGACGCTGCTG	3.08	2.24
CCGATTAACATCAACAAAGTCCCTGATGTTAATCGGGTCTTGATTCGCTTGACGCTGCTG	6.52	4.3
CCGATTAACATCAGGGAATCTCATGATGTTAATCGGGTCTTGATTCGCTTGACGCTGCTG	3.31	2.5
CCGATTAACATCACGGGATTTACTGATGTTAATCGGGTCTTGATTCGCTTGACGCTGCTG	1.41	2.12
CCGATTAACATCAGAATTACCCATGATGTTAATCGGGTCTTGATTCGCTTGACGCTGCTG	3.26	2.83
CCGATTAACATCACGGGACTCCCTGATGTTAATCGGGTCTTGATTCGCTTGACGCTGCTG	3.64	3.14
CCGATTAACATCAGGGAGCCCCCTGATGTTAATCGGGTCTTGATTCGCTTGACGCTGCTG	3.69	5.27
CCGATTAACATCATTGTCCCTTCTGATGTTAATCGGGTCTTGATTCGCTTGACGCTGCTG	3.35	1.99
CCGATTAACATCATGGGTGGGAATGATGTTAATCGGGTCTTGATTCGCTTGACGCTGCTG	1.12	1.32
CCGATTAACATCAATGCACCCCCTGATGTTAATCGGGTCTTGATTCGCTTGACGCTGCTG	4.37	4.12

Sequence	binding signal [1] [z-score]	binding signal (GST-Hu-p50) [z-score]
CCGATTAACATCAGGAGTACCCCTGATGTTAATCGGGTCTTGATTCGCTTGACGCTGCTG	2.31	2.81
CCGATTAACATCATGTTGGGAAATGATGTTAATCGGGTCTTGATTCGCTTGACGCTGCTG	2.11	1.47
CCGATTAACATCAGAATTGCCCCTGATGTTAATCGGGTCTTGATTCGCTTGACGCTGCTG	2.89	4.35
CCGATTAACATCAGGAATTTACCTGATGTTAATCGGGTCTTGATTCGCTTGACGCTGCTG	4.26	3.27
CCGATTAACATCAATTTTTCCCATGATGTTAATCGGGTCTTGATTCGCTTGACGCTGCTG	5.77	3.53
CCGATTAACATCAGGGATTTTGATGATGTTAATCGGGTCTTGATTCGCTTGACGCTGCTG	2.92	2.85
CCGATTAACATCAGGGAGATACCTGATGTTAATCGGGTCTTGATTCGCTTGACGCTGCTG	1.75	3.08
CCGATTAACATCAGGGATACCCCTGATGTTAATCGGGTCTTGATTCGCTTGACGCTGCTG	2.97	4.12
CCGATTAACATCAGGGAAAACGATGATGTTAATCGGGTCTTGATTCGCTTGACGCTGCTG	6.01	2.13
CCGATTAACATCACGGGAAGTCCTGATGTTAATCGGGTCTTGATTCGCTTGACGCTGCTG	1.71	1.59
CCGATTAACATCAGGGGCGGGAATGATGTTAATCGGGTCTTGATTCGCTTGACGCTGCTG	3.18	2.9
CCGATTAACATCAAGGGATTTCCTGATGTTAATCGGGTCTTGATTCGCTTGACGCTGCTG	3.4	3.68
CCGATTAACATCAGGAATGTACCTGATGTTAATCGGGTCTTGATTCGCTTGACGCTGCTG	3.2	2.14
CCGATTAACATCAGAGTCCCCCCTGATGTTAATCGGGTCTTGATTCGCTTGACGCTGCTG	5.12	5.06
CCGATTAACATCAAAAAATACCATGATGTTAATCGGGTCTTGATTCGCTTGACGCTGCTG	2.92	2.43
CCGATTAACATCACATTATCCCCTGATGTTAATCGGGTCTTGATTCGCTTGACGCTGCTG	6.4	3.94
